From PubChem BioAssay (NCATS) come the findings set out here.

A short description of assay [1]: Primary qHTS for inhibitors of nuclear receptor binding SET domain protein 2 (NSD2) in an RCH-ACV wild type WT cells (2C) (AID 1645877; further: nearly all actives have a fitted effect of over 70% in size; further: potency means the concentration at half of the fitted maximal effect). (qHTS replaces the single test concentration by a dilution series.)
The target of assay [2] is Catechol O-methyltransferase (Homo sapiens) (UniProt P21964). Description: Confirmatory Screen for Target Class Profiling of Small Molecule Inhibitors of Methyltransferases (AID 1745852; calls by dose curve; on activity change, negative = inhibition: on the % scale 0 is the no-effect control and ±100 the full control effect). The following applies: MTase-Glo luminescence, SAH detection, recombinant enzyme; measured here: COMT max response; stronger effect = lower value.
For assay [3], the target named is Guanidinoacetate N-methyltransferase (Homo sapiens) (UniProt Q14353). The description is as above. The note with it: activity change, negative = inhibition: at 57.3 µM (top of the series) unless noted.
In assay [4] the target is Nicotinamide N-methyltransferase (Homo sapiens) (UniProt P40261). The assay is described as above. The following applies: MTase-Glo luminescence, SAH detection, recombinant enzyme; measured here: NNMT max response; stronger effect = lower value.
Assay [5] has as its target Phenylethanolamine N-methyltransferase (Homo sapiens) (UniProt P11086). The assay is described as above. The note with it: MTase-Glo luminescence, SAH detection, recombinant enzyme; measured here: PNMT max response; stronger effect = lower value.
Assay [6] addresses Glutathione peroxidase 1 (Homo sapiens) (UniProt P07203). Nature of the assay: Primary qHTS Assay for Inhibitors of Recombinant Selenoprotein Glutathione Peroxidase 1 (GPX1) (AID 1845191). Further: nearly all actives have a fitted effect of over 65% in size. Summed up: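 GPX1 10 nM, GR 100 nM, GSH 1 mM, NADPH 0.5 mM, CHP 0.5 mM (final). 30-min cpd preincubation, RT. Ex340/Em450 read t=0, t=15 min.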
In assay [7] the target is Phospholipid hydroperoxide glutathione peroxidase GPX4 (Homo sapiens) (UniProt P36969). Description: Primary qHTS Assay for Inhibitors of Recombinant Selenoprotein Glutathione Peroxidase 4 (GPX4) (AID 1845192). Further: nearly all actives have a fitted effect of over 65% in size. On activity change, negative = inhibition: on the % scale 0 is the no-effect control and ±100 the full control effect. Summed up:
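qHTS, GR-coupled: GPX4 200 nM + cpd 30 min RT → GSH 1 mM, NADPH 0.5 mM, GR 100 nM → CHP 0.5 mM start; fluor 340/450 at t0 and t15 min; no-enzyme wells as control.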

Assay [8] addresses Luciferin 4-monooxygenase (Photinus pyralis) (UniProt P08659). Nature of the assay: Primary firefly luciferase (FLuc) qHTS assay for identification of artifact compounds. (AID 1845220). Further: nearly all actives have a fitted effect of over 60% in size.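 On activity change, negative = inhibition: plate controls were DMSO vehicle for no effect and no enzyme for full effect.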 Summed up:
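qHTS, 15 min compound preincubation with substrate (10 uM luciferin, 10 uM ATP) at RT, then 10 nM FLuc; 5 min; luminescence; % inhibition vs no-enzyme/DMSO controls, 4-parameter Hill fit.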

The nature of assay [9]: Primary fluorescence-based thiol-reactive (MSTI) qHTS assay for identification of artifact compounds. (AID 1845221). Further: nearly all actives have a fitted effect of over 65% in size. Further: potency means the concentration at half of the fitted maximal effect. Summed up: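 Thiol-reactive compounds detected by quenching of 4 uM MSTI fluorescence (525/598 nm) after 1 h room-temperature dark incubation in PBS pH 7.4, 2% DMSO. qHTS titration; percent inhibition Hill-fitted against Acetyl-MSTI/MSTI controls.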
The subject of assay [10] is Nanoluciferase (engineered Oplophorus gracilirostris luciferase). Nature of the assay: Primary Nanoluciferase (NLuc) qHTS assay for identification of artifact compounds. (AID 1845222). The procedure, abridged: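 Luminescence read-out of secreted NLuc in S16 cell conditioned medium (1:55); compounds tested with 15 min RT preincubation, then Nano-Glo substrate 1:100, 5 min. % inhibition vs no-enzyme and DMSO controls, 4-parameter Hill fit.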

Assay [11] is described as follows: Primary redox qHTS assay for identification of artifact compounds. (AID 1845223).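 Further: 0% = DMSO and 100% = reference compound.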 The procedure, abridged: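 Redox-cycling detection via DTT (250 uM final) oxidation coupled to Amplex Red (25 uM)/HRP (250 mU/mL) in HBSS. 15 min preincubation plus 30 min after DTT, room temperature. Ex/Em 525/598 nm; 4-parameter Hill fit against DMSO and 10 uM DA3003.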
Assay [12] in a line: Viability counterscreen for antagonist of constitutive androstane receptor (CAR) against the NCATS DSHEA and TCM libraries (AID 1794837).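 Further: compound exposure lasted 24 h before viability reading; 0% is about no effect.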 The procedure, abridged: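 Cell viability, CellTiter-Fluor, Ex/Em 405/540 nm, 1 h at 37C. HepG2-CYP2B6-hCAR, 2,500 cells/well; cpds + CITCO 48 uM final (antagonist mode), 24 h, 37C/5% CO2.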
(A counterscreen serves to expose hits that act by an unwanted route or on another target.)

The nature of assay [13]: Viability counterscreen for agonist of constitutive androstane receptor (CAR) against the NCATS DSHEA and TCM libraries (AID 1794838). Further: 0% is about no effect. Summed up: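 Viability by CellTiter-Fluor fluorescence, 405/540 nm, after 1 h at 37C. HepG2-CYP2B6-hCAR cells were exposed 24 h to test substances in presence of 0.75 uM PK11195 (final).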
Assay [14] deals with Nuclear receptor subfamily 1 group I member 3 (Homo sapiens) (UniProt Q14994). Nature of the assay: Primary qHTS for agonist of constitutive androstane receptor (CAR) against the NCATS DSHEA and TCM libraries (AID 1794839).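 Further: HepG2 cells expressing human CAR with a CYP2B6 reporter plus PK11195 antagonist; 0% is about no effect.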 The procedure, abridged:
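Luminescence from ONE-Glo luciferase was the agonist read-out in HepG2-CYP2B6-hCAR cells exposed 24 h to test substances. Wells also held the CAR antagonist PK11195 at 0.75 µM final. Viability was by CellTiter-Fluor fluorescence.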

A short description of assay [15]: HepG2 viability counterscreen (readout 2: ATP content) against the NCATS DSHEA and TCM libraries (AID 1794840). Further: 0% is about no effect. The procedure, abridged: (§1)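 1,000 HepG2 cells/well, 4 h attach; compounds ~24 h, 37C/5% CO2. Readout 1: GF-AFC 25 uM final, 30 min, fluorescence 380/510 nm. Readout 2: CellTiter-Glo, 30 min RT, luminescence.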
The nature of assay [16]: HepG2 viability counterscreen (readout 1: protease activity) against the NCATS DSHEA and TCM libraries (AID 1794841).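 Further: cells exposed to compounds for about 24 h before the protease read; 0% is about no effect.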 The procedure, abridged:
as §1

Assay [17] deals with Cytochrome P450 3A4 (Homo sapiens) (UniProt P08684). Nature of the assay: qHTS for inhibitors of CYP3A4 against the NCATS DSHEA and TCM libraries (AID 1919971).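 Further: on the % scale 0 is the no-effect control and ±100 the full control effect; inhibition lowers luminescence from luciferin made by CYP3A4.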 The procedure, abridged:
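Substances were tested against enzyme with a pro-luciferin substrate; minus-enzyme wells served as background. After NADPH-initiated oxidation (30-45 min, RT), light was generated with P450-Glo reagent.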

Where “and” joins values, the source holds several entries; their conditions need not be identical. Equal entries are not always repeated. Records with an inconclusive call do not appear. Calls of active or inactive are those of the source. Unless noted, the call rests on the fitted dose curve; in most records, active means well fitted curve in the direction sought with a large enough effect; inconclusive means small, poorly fitted or top-dose-only effect, or another doubt; inactive means no such curve, though single readings can be large; an effect the other way counts as inactive or inconclusive.

Sequence of Catechol O-methyltransferase (Homo sapiens) (P21964 whole entry, looked up): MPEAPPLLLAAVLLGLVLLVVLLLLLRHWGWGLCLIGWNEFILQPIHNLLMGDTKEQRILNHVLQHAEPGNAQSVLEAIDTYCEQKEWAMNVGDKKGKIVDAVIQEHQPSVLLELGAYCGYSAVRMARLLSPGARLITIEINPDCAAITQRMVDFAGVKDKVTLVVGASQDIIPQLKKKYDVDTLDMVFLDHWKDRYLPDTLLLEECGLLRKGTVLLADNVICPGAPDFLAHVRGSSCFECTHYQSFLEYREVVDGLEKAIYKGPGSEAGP
Sequence of Nicotinamide N-methyltransferase (Homo sapiens) (P40261 whole entry, looked up): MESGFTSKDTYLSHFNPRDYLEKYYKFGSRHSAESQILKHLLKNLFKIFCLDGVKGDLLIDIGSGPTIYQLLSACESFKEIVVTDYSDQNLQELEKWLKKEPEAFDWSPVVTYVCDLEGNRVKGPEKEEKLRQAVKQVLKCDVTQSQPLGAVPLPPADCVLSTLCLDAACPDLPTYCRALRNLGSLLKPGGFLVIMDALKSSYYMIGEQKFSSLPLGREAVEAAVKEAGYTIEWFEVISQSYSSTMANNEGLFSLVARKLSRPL
Sequence of Glutathione peroxidase 1 (Homo sapiens) (P07203 whole entry, looked up): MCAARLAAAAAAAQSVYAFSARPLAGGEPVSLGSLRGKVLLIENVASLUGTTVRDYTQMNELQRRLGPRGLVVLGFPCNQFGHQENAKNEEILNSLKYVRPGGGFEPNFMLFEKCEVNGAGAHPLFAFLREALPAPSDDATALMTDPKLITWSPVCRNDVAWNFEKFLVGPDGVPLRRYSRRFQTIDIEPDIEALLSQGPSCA
Sequence of Phenylethanolamine N-methyltransferase (Homo sapiens) (P11086 whole entry, looked up): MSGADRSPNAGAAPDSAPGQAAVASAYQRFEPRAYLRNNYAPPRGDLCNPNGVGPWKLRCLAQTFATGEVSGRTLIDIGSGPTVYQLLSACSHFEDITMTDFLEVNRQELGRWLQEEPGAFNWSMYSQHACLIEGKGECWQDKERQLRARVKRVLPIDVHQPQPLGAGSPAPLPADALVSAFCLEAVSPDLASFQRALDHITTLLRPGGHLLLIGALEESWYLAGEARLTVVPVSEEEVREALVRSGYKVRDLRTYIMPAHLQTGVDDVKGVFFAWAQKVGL
Sequence of Phospholipid hydroperoxide glutathione peroxidase GPX4 (Homo sapiens) (P36969 whole entry, looked up): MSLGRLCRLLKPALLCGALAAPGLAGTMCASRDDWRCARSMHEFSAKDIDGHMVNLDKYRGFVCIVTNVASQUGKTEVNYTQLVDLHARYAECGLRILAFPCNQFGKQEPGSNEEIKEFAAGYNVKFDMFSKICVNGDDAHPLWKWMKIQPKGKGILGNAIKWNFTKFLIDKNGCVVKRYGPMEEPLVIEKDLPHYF
Sequence of Cytochrome P450 3A4 (Homo sapiens) (P08684 whole entry, looked up): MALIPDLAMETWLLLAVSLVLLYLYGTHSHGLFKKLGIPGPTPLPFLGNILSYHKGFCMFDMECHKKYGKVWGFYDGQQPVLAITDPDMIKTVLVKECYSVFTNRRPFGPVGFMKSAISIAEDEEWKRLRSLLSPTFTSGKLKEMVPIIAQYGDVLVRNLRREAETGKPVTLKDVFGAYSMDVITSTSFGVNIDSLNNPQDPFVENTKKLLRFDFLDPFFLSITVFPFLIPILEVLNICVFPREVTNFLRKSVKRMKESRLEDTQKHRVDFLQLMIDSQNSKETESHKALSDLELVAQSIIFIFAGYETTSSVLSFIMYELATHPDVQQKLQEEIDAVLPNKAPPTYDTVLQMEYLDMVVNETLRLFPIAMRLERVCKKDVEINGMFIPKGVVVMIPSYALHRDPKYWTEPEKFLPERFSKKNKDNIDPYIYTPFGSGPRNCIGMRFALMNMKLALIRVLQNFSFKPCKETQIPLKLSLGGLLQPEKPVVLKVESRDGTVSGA
Sequence of Nuclear receptor subfamily 1 group I member 3 (Homo sapiens) (Q14994 whole entry, looked up): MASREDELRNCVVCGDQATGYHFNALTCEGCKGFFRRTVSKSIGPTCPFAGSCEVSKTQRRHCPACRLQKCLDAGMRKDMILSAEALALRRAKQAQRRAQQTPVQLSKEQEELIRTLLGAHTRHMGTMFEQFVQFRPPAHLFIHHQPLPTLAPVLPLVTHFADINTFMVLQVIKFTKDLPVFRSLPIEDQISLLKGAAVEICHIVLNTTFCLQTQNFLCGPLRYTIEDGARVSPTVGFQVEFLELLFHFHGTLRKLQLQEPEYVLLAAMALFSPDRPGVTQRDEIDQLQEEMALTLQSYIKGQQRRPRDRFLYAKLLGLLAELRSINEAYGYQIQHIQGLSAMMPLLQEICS

On to `CC(C)CCC1(O)C(=O)C(C)(C)C(O[C@@H]2O[C@H](CO)[C@@H](O)[C@H](O)[C@H]2O)C(C)(C)C1O` (some centres not stated), for which the Potency result in assay [1], in [6], in assay [7], in [8], in assay [10] and in assay [11] was “inactive” in each case. Besides, the activity in assay [2] is -56.9%; in [4], -3.79%; in [5] it was -2.04%. For the same molecule, the activity change, negative = inhibition in [3] is -2.97% [at 29.8 µM]. In assay [9], the Potency is 2320 nM (active).
For `O=C(O)c1ccc(CN2CCC(CN[C@@H]3C[C@H]3c3ccccc3)CC2)cc1`, the Potency result in assay [1], in assay [6], in assay [7], in [8], in assay [9] and in [10] was “inactive” throughout. In addition, in assay [11], the Potency result is “inactive”. The activity in assay [2] was 4.43%; in [4], -0.425%; in [5], 5.38%. For the same molecule, the activity change, negative = inhibition in [3] was -0.127%.
With `NC[C@@](O)(c1ccc(Cl)cc1)c1ccc(-c2cn[nH]c2)cc1`, in assay [1], the Potency is 4.59 µM (active) and 4.68 µM (active). The activity was 1.95% in assay [2], -0.549% in [4] and -0.0519% in assay [5]. Further, the activity change, negative = inhibition in assay [3] turned out to be 0%. Moreover, the Potency result in assay [6], in assay [7], in assay [8], in assay [9], in assay [10] and in [11] was “inactive” throughout.
For the molecule `COc1cc(/C=C/C(=O)OC[C@H]2O[C@@](CO)(O[C@H]3O[C@H](CO)[C@@H](O)[C@H](O)[C@H]3O)[C@@H](OC(=O)/C=C/c3ccc(O)c(OC)c3)[C@@H]2O)ccc1O`, the Potency entry in assay [1], in assay [6], in assay [7], in assay [8], in assay [10] and in [11] was “inactive” each time. The activity was -51% in assay [2], -6.08% in assay [4] and -2.86% in assay [5]. Further, the activity change, negative = inhibition in [3] is -4.9% [at 19.1 µM]. For the same molecule, the Potency in [9] is 3540 nM (active).
Consider `CN(C)c1nc(NC2CCC(NCCc3ccc(Br)cc3OC(F)(F)F)CC2)nc2ccccc12` (configuration not stated), for which the Potency in assay [1] was 2.58 µM (active). In addition, the activity in assay [2] was -10.3%; in assay [4], -85%; in assay [5], -42.3%. In addition, in assay [3], the activity change, negative = inhibition is -2.23%. In addition, the Potency entry in assay [6], in assay [7], in [8], in assay [9], in assay [10] and in assay [11] was “inactive” throughout.
As to `Cc1c[nH]c2nccc(Oc3c(F)cc(Nc4cc(Cl)nc(N)n4)cc3F)c12`, in [1], the Potency was 0.731 µM (active). Further, the activity is -14.6% in [2], -27.7% in assay [4] and -3.98% in [5]. Also, the activity change, negative = inhibition in assay [3] worked out at 0%. Also, the Potency result in [6], in assay [7], in [8], in assay [9], in assay [10] and in [11] was “inactive” each time.
Turning to `CC(C)=CCC(O)/C(C)=C/CO[C@@H]1O[C@H](CO)[C@@H](O)[C@H](O)[C@H]1O` (some centres not stated), the Potency result in assay [1], in assay [6], in [7], in [9], in assay [10] and in assay [11] was “inactive” each time. Besides, the activity was -52% in assay [2], 0% in [4] and 5.19% in assay [5]. Further, in assay [3], the activity change, negative = inhibition is 0%. The outcome in [12], in [13], in assay [14], in assay [15], in assay [16] and in assay [17] was “inactive” throughout.
